# Reference: the supplement of paper PMC3334620
# Whole data set: some 33,000 sequences, median “E-score (-0.5 to 0.5)” near -0.016, cut for the highest 2% near 0.31. The full list was thinned out, with the highest values kept by preference.
# Biological target: Cst6 (UniProt P40535)
# Assay: PBM E-score (8-mer binding enrichment) (E-score (-0.5 to 0.5)); higher = stronger / more preferred TF binding
# Conditions: protein concentration: 200 nM; construct: GST-DNA-binding domain
# Procedure: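 Universal 'all 10-mer' protein binding microarrays (Agilent AMADID 015681) probed with GST-tagged S. cerevisiae TFs (full-length or DBD) made by in vitro transcription/translation (PURExpress), about 100-200 nM. Bound TF was detected with fluorescent anti-GST. Each ungapped 8-mer (which stands for itself and its reverse complement) is scored by the PBM enrichment score (E-score), a modified Wilcoxon-Mann-Whitney statistic from -0.5 to +0.5, computed with the Universal PBM Analysis Suite. Scale: above 0.35 generally sequence-specific binding.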
# Chain of UniProt P40535 (P40535 whole entry): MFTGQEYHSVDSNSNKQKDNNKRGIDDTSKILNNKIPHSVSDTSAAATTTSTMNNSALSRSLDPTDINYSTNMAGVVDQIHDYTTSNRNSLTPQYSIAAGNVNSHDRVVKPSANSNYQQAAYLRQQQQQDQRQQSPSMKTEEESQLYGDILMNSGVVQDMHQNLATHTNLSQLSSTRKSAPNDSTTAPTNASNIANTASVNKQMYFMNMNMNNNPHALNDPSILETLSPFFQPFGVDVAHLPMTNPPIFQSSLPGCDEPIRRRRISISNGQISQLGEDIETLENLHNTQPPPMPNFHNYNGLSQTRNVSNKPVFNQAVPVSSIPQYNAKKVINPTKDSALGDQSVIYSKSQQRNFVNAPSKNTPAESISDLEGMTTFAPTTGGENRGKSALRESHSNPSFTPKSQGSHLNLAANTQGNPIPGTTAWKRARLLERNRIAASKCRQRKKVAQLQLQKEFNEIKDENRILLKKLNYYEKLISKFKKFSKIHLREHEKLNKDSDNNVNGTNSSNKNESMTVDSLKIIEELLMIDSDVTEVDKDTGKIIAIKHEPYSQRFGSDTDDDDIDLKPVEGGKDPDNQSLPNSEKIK
row,Sequence,PBM E-score
1,ACGTCACA,0.484
2,GGTACACC,-0.287
3,AATGTCGT,0.195
4,AGCCGCAA,-0.127
5,ACTATATC,0.128
6,AGGTCACG,0.0374
7,CGTTCTTA,0.0793
8,CTGACATC,0.307
9,GCCAAAAC,0.00644
10,AAATATGA,0.239
11,CGCTGCGA,0.0077
12,ATGAAATC,0.314
13,ACAAAAAT,0.279
14,CAATATAA,0.312
15,ATCATGAG,0.146
16,GGGACTCA,-0.353
17,CGCCTCAC,0.135
18,ATGTGACC,0.0452
19,CAAAAGCA,-0.0642
20,ACGGCAAT,0.329
21,AAACGTAT,0.276
22,GAATGATA,0.278
23,AACGTACT,0.0968
24,CAACAGCC,0.153
25,CGGTGACG,0.476
26,GCGAAAAA,0.197

row,Sequence,PBM E-score
1,ATTATATC,0.327
2,AAATGATC,0.0366
3,AGGTATGC,0.111
4,CCTGCGCG,-0.0722
5,CAAACTTG,-0.0352
6,CAGTCACC,-0.113
7,AATACGGT,-0.0647
8,CACGCTGC,-0.246
9,AGCTGACC,-0.126
10,GATACGCA,0.0359
11,GTCAATGA,0.235
12,ACGGGCAC,-0.105
13,CGGCGCGC,0.242
14,CCGTAATC,0.0889
15,TACGTATA,0.328
16,CCGGTGAG,-0.116
17,AATGATAT,0.322
18,CAGACATA,0.131
19,ACGATTCT,0.039
20,GGACGTCC,-0.128
21,GGAGATCA,-0.0624
22,AGAAATTG,0.27
23,CCTCGTCG,-0.0925
24,AGTAATGC,0.0951
25,AAATATTA,0.286
26,GATGAGAC,0.0611

row,Sequence,PBM E-score
1,ACGACAGA,-0.00441
2,AGATTGAG,0.228
3,AGTGAACG,-0.0226
4,CATTATCG,0.0831
5,GATGACCA,0.101
6,CAGGGAAG,-0.244
7,CAAAATTA,0.233
8,AGGCGTGG,-0.196
9,AAACTGAT,0.0925
10,CCGGCACA,-0.136
11,ATATATTG,0.109
12,CAGTGACG,0.435
13,CGACGGGC,0.0567
14,CGTCACAC,0.414
15,AGGGTAGC,-0.17
16,CTACGTCA,0.493
17,AATCATAC,0.239
18,ATACGTAG,0.186
19,GCGGCGCC,0.376
20,CTGCGTTA,-0.204
21,GACATGAC,0.275
22,AGCACGGC,0.198
23,AAAGATAA,0.308
24,ACGTATTG,0.238
25,GGACGTAC,-0.065
26,AACAATAC,0.156

row,Sequence,PBM E-score
1,ATATGATG,0.333
2,AATGATGC,0.347
3,ATTTTACC,0.264
4,GCGACGGA,-0.224
5,CCTCCTAG,-0.121
6,AATTAAAA,0.187
7,CAACACCC,-0.142
8,AATTACAT,0.318
9,CAACACTG,0.0167
10,CGTCAGAC,0.287
11,AATATAAT,0.156
12,CCGGCCAA,-0.232
13,ATCAAATA,0.0992
14,ATCACCGA,0.212
15,ACAATTAT,0.289
16,CAACGTAG,0.0788
17,ACCGTAAC,-0.0255
18,CTCATACA,0.116
19,ACGTATAT,0.237
20,CTTTAAGC,0.0326
21,ATTATAAG,0.182
22,AATTTTAT,0.346
23,ATTTCACG,-0.00077
24,ATGAACTG,0.12
25,CGATGAGA,-0.048
26,TGGATCAA,0.125

row,Sequence,PBM E-score
1,ACGTAATA,0.482
2,GGATTGCA,0.0154
3,CCGCGCGG,0.382
4,TCGCCTAA,-0.0175
5,GTACGTCA,0.49
6,ATTTTTAC,0.201
7,AACTGCTC,-0.0302
8,CAAGTCTC,-0.247
9,CTCACTCA,0.0247
10,ACTAGCCC,-0.0733
11,CCTGCTTA,-0.0696
12,CGTACGTC,0.31
13,GTGTCAGA,-0.0004
14,ATGATGCA,0.362
15,ATACGGTG,0.104
16,GTGACATA,0.471
17,CGAGCCCG,-0.126
18,CATTGACG,0.358
19,TCATCACA,0.252
20,CCGTATGC,0.0167
21,CTTCACAA,-0.0895
22,GCGTAACC,0.14
23,ACGCGATG,0.122
24,TCACGGCA,0.224
25,TGTAATAA,0.329
26,CAATTACG,0.346

row,Sequence,PBM E-score
1,AGAGCTCA,-0.192
2,CCGGATTC,-0.172
3,CCTCTCCC,-0.367
4,ACTTGCTC,-0.198
5,CCAAGATC,-0.12
6,AGTTCCCG,-0.205
7,TACGTAGA,0.224
8,TGTCGTAA,0.303
9,AAACGCCA,0.18
10,ATTATGCG,0.217
11,CATCCTAC,-0.0877
12,CGGATGAC,0.321
13,ATAACGTA,0.398
14,ATACAGGC,-0.121
15,GTTGCCGA,0.0213
16,AGACGTAT,0.144
17,CGTGCGGC,0.321
18,ACGTCACC,0.496
19,AAGAACAA,0.327
20,AGCGCCGA,0.00204
21,AGAAGTCT,-0.118
22,CGGACATC,-0.196
23,CGTCACTC,0.445
24,GACGCATA,0.315
25,ATCATATA,0.299
26,CGAACGAG,-0.108

row,Sequence,PBM E-score
1,ACAGAGAT,0.178
2,ATCAAATG,0.0892
3,ATGATGTC,0.478
4,GAAAATTA,0.195
5,ATGATGCC,0.347
6,AGGGCGTG,-0.115
7,ATTTTTAA,0.293
8,AGGCAAAT,0.164
9,AGCCAGTG,-0.171
10,CCGTAACG,-0.0115
11,GGGCTGTA,-0.256
12,ATTGTTAC,0.348
13,AGCCGACA,-0.162
14,GGCCGTGA,0.14
15,AGAATGAG,-0.0205
16,AATCACTA,0.159
17,ATTACGTG,0.46
18,CGTTTAAG,0.0111
19,CGTCAATA,0.349
20,CGGCACGC,0.0275
